Inhibition data for 26 molecules are collected here from PubChem BioAssay AID1863 (Southern Research Specialized Biocontainment Screening …, 2009).

The campaign covered roughly 300,000 compounds. About 480 (0.16%) were called active. Not all results are given here. Results with a measured potency or affinity are listed apart. A number with no mark means an inactive call.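 The calls were made as follows: active = inhibition over 29.93%, a cutoff 3 SD above the screen mean, later confirmed by dose response; inconclusive = inhibition over 29.93% but no dose response follow-up; inactive = inhibition at most 29.93% or unconfirmed.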

This assay is described as follows: inhibitors of PhoP regulon expression, primary screen, Salmonella Typhimurium, GFP reporter (AID 1863).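 Also: 0% = low Mg2+ inducing control and 100% = high Mg2+ repressing control.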 The following applies: S. Typhimurium PhoP-regulated promoter GFP reporter, 4 h; at 50 µM; stronger effect = higher value.
The term inhibition denotes the drop in the measured response relative to a control, in per cent. Regarding `CCc1ccc2[nH]c3nc(N/N=C/c4cccc(O)c4)nnc3c2c1`, the inhibition is 1.71%.

Regarding `CC(=O)N/N=C/c1c(C)[nH]n(-c2ccccc2)c1=O`, the inhibition is 3.32%. For the molecule `Oc1ccc(/C=N\Nc2nncc(-c3ccccc3)n2)cc1`, the inhibition is 1.9%. The same measure for `COc1ccc(S(=O)(=O)NCC(=O)N(CC(=O)NCc2ccco2)Cc2ccc(F)cc2)cc1`: 6.01%; for `Oc1ccccc1Nc1ccccn1`: 0.2%; for `c1ccc(Nc2ccccn2)nc1`: -3.66%. As for `CCCc1[nH]nc2c1C(c1ccc(OC)c(Cn3nnc4ccccc43)c1)C(C#N)=C(N)O2` (stereo unspecified), the inhibition is 6.36%. In the case of `CC(C)(C)OC(=O)N1CCN(C(=O)c2[nH]cnc2C(=O)N[C@@H](Cc2ccccc2)C(=O)OCc2ccccc2)CC1`, the inhibition was 7.86%. The same measure for `COc1ccc(OC)c(N2C(N)=NC(N)=NC23CCCC3)c1`: -1.52%; for `COc1cccc(C(=O)Nc2nnc(-c3cccs3)o2)c1`: 8.85%.

For the molecule `O=C(Nc1nnc(-c2cccs2)o1)c1cccc(C(F)(F)F)c1`, the inhibition was -1.86%. For the molecule `N=c1n(CC(=O)c2cccs2)c2ccccc2n1Cc1ccccc1`, the inhibition is -1.64%.

Consider `CCn1c(=N)n(CC(=O)c2ccc(Br)s2)c2ccccc21`, for which the inhibition is 9.45%. For `Cc1nc2ccc(S(=O)(=O)NCC(=O)Nc3cccc(F)c3)cc2s1`, the inhibition was 0.67%. In the case of `Nc1c(Cl)ncnc1N/N=C/c1ccncc1`, the inhibition is -8.59%. Regarding `Nc1c(Cl)ncnc1N/N=C/c1ccc2ccccc2n1`, the inhibition is -18.8%. `Cc1cc(CNC(=O)C2CCC(=O)N(Cc3cccc(C(F)(F)F)c3)C2)no1` (stereo unspecified): the inhibition is 8.7%. Turning to `Cn1c(=O)c(=O)n(C)c2cc(S(=O)(=O)N3CCN(c4cccc(C(F)(F)F)c4)CC3)ccc21`, the inhibition is -8.38%.

As to `COc1cccc(N(CC(=O)NC(C)c2ccccc2)S(C)(=O)=O)c1` (stereo unspecified), the inhibition is -3.79%. On to `Nc1nnc(CC(=O)N/N=C/c2ccccc2OCc2ccccc2F)s1`, for which the inhibition is 2.44%. Consider `COC(=O)[C@H](CCSC)NC(=O)Nc1ccc(C)cc1`, for which the inhibition is -5.05%. Consider `CSCC[C@H](NC(=O)Nc1ccc(S(N)(=O)=O)cc1)C(=O)O`, for which the inhibition is -5.86%.

For `COc1cccc(OCc2cc(C(=O)N3CCN(c4ccccc4O)CC3)no2)c1`, the inhibition was 8.64%. As to `CCCOc1ccc(C(=O)O)cc1`, the inhibition is -6.14%.

Take `CCOc1ccc(C(=O)C(CCC(CN(C)C)C(=O)c2ccc(OCC)cc2)CN(C)C)cc1` (stereo unspecified): the inhibition was 17.1%. In the case of `COCCn1c(SCC(=O)N2CCCCC2)nc2c([nH]c3ccccc32)c1=O`, the inhibition was -1.34%.
